Among the data in PubChem BioAssay AID2401 (Southern Research Specialized Biocontainment Screening …, 2010) are outcome values, retold here.

Among all 2,200 compounds or so, about 530 (24%) were called active.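 Rule for the calls: active = inhibition above a set limit at one or more concentrations of the dose series; inactive = inhibition under that limit at every dose.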 The list is a sample of the results. Entries with a potency or affinity are not part of this list.

A short description of the experiment: S. Typhimurium nonspecific reporter signal inhibition – Salmonella Typhimurium, GFP fluorescence, counter-screen for PhoP regulon inhibitor project, dose response (AID 2401).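 Note: S. typhimurium with Mg-insensitive nmpC-GFP reporter grown at 10 µM Mg2+; drop in reporter fluorescence reflects general culture growth inhibition.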 As to conditions: 4 h; series mostly up to 150 µM.
Take `CC(=O)Nc1cccc(-c2csc(Nc3ccccn3)n2)c1`: the result was inactive.
For `c1ccc(Nc2nc3ccccc3[nH]2)nc1`, the result was inactive.
On to `Clc1ccc(Cn2ncc3c(NCc4ccco4)ncnc32)c(Cl)c1`, for which the compound was classed as inactive.
The entry for `Cc1nc2cc(NC(=O)N3CCN(c4ccccn4)CC3)ccc2o1` is “inactive”; for `CC(C)N(Cc1nc(-c2ccccc2)no1)C(=O)CN(C)S(=O)(=O)c1ccccc1` it is “inactive”.
To `COc1ccccc1NCCC(=O)OCC(=O)NC1CCCCCC1` belongs “inactive”; to `Cc1ccc(NC(=O)CO/N=C(\N)c2nonc2N)cc1`, “inactive”; to `O=c1cc(CSc2nc(NCc3ccccc3)c3ccccc3n2)nc2ccc(Cl)cn12`, “inactive”.
For `N/C(=N\OC(=O)N1c2ccccc2Sc2ccccc21)c1ccccc1`, the compound was classed as inactive.
To `Cc1cc(C)cc(OC(=O)CS(=O)c2ccc(C(F)(F)F)cc2[N+](=O)[O-])c1` (centres undefined) belongs “inactive”; to `CCCOc1ccc(/C=N/O)cc1`, “inactive”; to `C=C(C)C1Cc2cc3ccc(=O)oc3cc2O1` (centres undefined), “inactive”.
To `CCOc1cc(C2Nc3cccc4cccc(c34)N2)ccc1O` belongs “inactive”; to `CC(=O)N/N=C/c1ccc(OCCOc2ccc(Br)cc2)cc1`, “inactive”; to `COC(=O)CCC(=O)Nc1ccc(OC)cc1`, “inactive”.
The entry for `COc1cccc(-n2c(SCc3cc(=O)oc4cc(O)c(O)cc34)nc3ccccc3c2=O)c1` is “inactive”.
With `O=C(Cn1cnc2scc(-c3ccccc3)c2c1=O)N1CCOCC1`, the compound was called inactive.
The entry for `COc1ccccc1Nc1nc(-c2c(C)[nH]c3ccccc23)cs1` is “inactive”.
As to `N#Cc1c(N)n[nH]c1-c1cc2c([nH]1)CCCC2`, the result was inactive.
The entry for `Cc1ccc(CNC(=O)Nc2cccs2)cc1` is “inactive”.
To `CCc1cccc2c(C#N)cn(CC(=O)NCCOC)c12` belongs “inactive”.
For the compound `Cc1nc(N2CCN(Cc3ccccc3)CC2)nc2c1C(=O)CC(C)C2` (centres undefined), the result was inactive.
The entry for `Cc1cc(C)n(-c2ccc(C(=O)OCC(=O)Nc3ccc([N+](=O)[O-])cc3)cc2)n1` is “inactive”; for `O=C(OCCN1C(=O)c2ccccc2C1=O)c1ccc(S(=O)(=O)N2CCCCCC2)cc1` it is “inactive”; for `COc1ccc(/C=C2\CN(Cc3ccccc3)C/C(=C\c3ccc(OC)cc3)C2=O)cc1` it is “inactive”.
The entry for `N/C(=N\OC(=O)Nc1ccc(Cl)cc1)c1ncc(C(F)(F)F)cc1Cl` is “inactive”; for `COc1cccc(C=NCC(C)N=Cc2cccc(OC)c2O)c1O` (centres undefined) it is “inactive”; for `Cn1c(CO)cnc1SCc1ccc([N+](=O)[O-])cc1` it is “inactive”.
`Cc1nn(-c2ccccc2)c2sc(-c3n[nH]c(=S)o3)cc12`: the result was inactive.
In the case of `COc1ccc(C(=O)NC(=S)NCc2ccc(-c3nc4ccccc4o3)cc2)cc1OC`, the outcome was inactive.
For `O=C1NC(c2ccc3c(c2)OCO3)Oc2ccccc21` (centres undefined), the call was inactive.
Consider `O=C(O)CCC(=O)NCC1OCCc2ccccc21` (centres undefined), for which the result was inactive.
To `C=CCNc1nnc(Cl)c2ccccc12` belongs “inactive”; to `CCCCCCCCOC(=O)C1=C(C)Nc2nnnn2C1c1cccs1` (centres undefined), “inactive”.
For the compound `CCOC(=O)c1c(/N=C/c2ccc(O)cc2O)sc2c1CCC2`, the compound was classed as inactive.
To `O=C(c1ccc(Cl)cc1Cl)C1(n2cncn2)Oc2ccccc2C1O` (centres undefined) belongs “inactive”.
The entry for `O=C(CCN1CCN(c2ccc(F)cc2)CC1)Nc1ccccc1F` is “inactive”.
Consider `Cc1sc(NC(=O)c2ccco2)c(CN2CCN(c3ccc(F)cc3)CC2)c1C`, for which the result was inactive.
On to `CCOC(=O)c1cc2sc(C)cc2n1CC(=O)NCc1ccc(F)cc1`, for which the compound was classed as inactive.
To `CC(C(=O)Nc1cc([N+](=O)[O-])ccc1Cl)N1CCN(c2ccccc2O)CC1` (centres undefined) belongs “inactive”; to `CC(C)NC(=O)/C(=N\O)c1ccccc1`, “inactive”.
Turning to `CCOC(=O)C(/C=C(\C#N)C(=O)OCC)=C(/N)N1CCN(c2c(C)cccc2C)CC1`, the call was inactive.
To `O=S(=O)(Nc1cc(Sc2ncn[nH]2)c(O)c2ccccc12)c1ccccc1` belongs “inactive”; to `O=[N+]([O-])c1ccc(NCCCNS(=O)(=O)c2ccccc2)c(Cl)c1`, “inactive”.
To `Nc1c(-c2ccccc2)cnn1-c1cccc([N+](=O)[O-])c1` belongs “inactive”.
The entry for `CCC(Sc1ncccc1C(=O)OC(C)C)C(=O)N1CCOCC1` (centres undefined) is “inactive”; for `Cc1ccc(C)n1-c1cc(S(=O)(=O)N2CCOCC2)ccc1N1CCCC1` it is “inactive”.
On to `Cc1cc(Nc2ccccc2F)n2ncnc2n1`, for which the result was inactive.
Regarding `N#Cc1ccc(CSc2nnc(-c3ccncc3)n2CCc2ccccc2)cc1`, the compound was called inactive.
To `C/C(=N\NC(=O)c1ccccc1)c1ccc2c(c1)OCO2` belongs “inactive”.
`O=C(NN=C1CCN(Cc2ccccc2)CC1)c1cc2ccccc2cc1O`: the outcome was inactive.
Take `CN(C(=S)Nc1ccc(Oc2ccccc2)cc1)c1ccc(O)cc1`: the call was inactive.
To `CC(C)Cn1c(-c2ccccc2)nc2ccccc2c1=O` belongs “inactive”.
The entry for `COC(=O)c1c(C(=O)OC)c(-c2cccc(C)c2)n2c1CS(=O)(=O)C2` is “inactive”.
The entry for `NC(=NCCc1c[nH]c2ccccc12)NC(=O)c1ccc(F)cc1` is “inactive”; for `CC1CCN(c2ccc(NC(=S)NC(=O)c3ccc(-c4cccc([N+](=O)[O-])c4)o3)cc2)CC1` it is “inactive”.
On to `CCOc1ccc(-c2noc(CCCC(N)=O)n2)cc1OC`, for which the compound was classed as inactive.
`O=C(CNC(=O)c1ccco1)OCC(=O)c1ccc2c(c1)CCCC2`: the compound was classed as inactive.
For `C/C(=N\n1nnnc1Nc1ccccc1)c1ccc(N)cc1`, the call was inactive.
To `COc1ccc(NC(=O)CSc2nc(C)cs2)cc1OC` belongs “inactive”.
The entry for `c1ccc(CCNc2nc3ccccc3s2)cc1` is “inactive”; for `Cc1cc(NC(=O)c2cnn3cccnc23)no1` it is “inactive”.
The entry for `COc1ccc(-c2ccc(-c3noc(-c4cccs4)n3)c(OC)n2)cc1` is “inactive”.
Consider `COc1ccc(NC(C)C(=O)Nc2ccc(C(C)(C)C)cc2)cc1Cl` (centres undefined), for which the call was inactive.
The entry for `CC1CCCCN1CCNS(=O)(=O)c1ccc2c(c1)oc(=O)n2C` (centres undefined) is “inactive”.
On to `Cc1ccccc1-n1nnnc1Sc1nnnn1-c1ccccc1`, for which the call was inactive.
To `C=CCn1c(SCc2c(C(=O)OC)sc(N)c2C(=O)OC)nnc1-c1ccc(Cl)cc1` belongs “inactive”.
Turning to `CSCCC(NC(=O)c1cccc(C)c1)C(=O)OCC(=O)NC(=O)c1cccn1C` (centres undefined), the call was inactive.
In the case of `COc1ccc(-c2cc(C(=O)O)[nH]n2)cc1OC`, the compound was called inactive.
To `O=C(O)CCc1nn2c3ccccc3n(CC(=O)c3ccccc3)c2nc1=O` belongs “inactive”; to `COc1ccccc1/C=C1\CCCC2=C1Nc1nnnn1C2c1ccccc1OC` (centres undefined), “inactive”.
Turning to `CCN(CC(=O)N1CCN(Cc2ccccc2)CC1)S(=O)(=O)c1ccc(F)cc1`, the compound was classed as inactive.
The entry for `S=C(Nc1cccc(Cl)c1)Nc1cccc2cnccc12` is “inactive”; for `S=C(NCc1cccnc1)Nc1ccc(Cl)cc1` it is “inactive”.
The entry for `CSC(=NS(=O)(=O)c1ccccc1)SC` is “inactive”.
As to `CCN(CC)c1ccc(/C=C(\C#N)C(=O)NCc2ccco2)cc1`, the compound was classed as inactive.
The entry for `CCOC(=O)C1=C(C)NC(=O)NC1c1c(OCC(=O)N2CCCCC2)ccc2ccccc12` (centres undefined) is “inactive”; for `O=C(NCCSCc1ccccc1)c1ccc(F)cc1` it is “inactive”; for `CCOc1ccc(-c2nnc(NC(=O)CCCOc3cccc(C)c3)o2)cc1` it is “inactive”.
To `COc1ccc(Br)cc1C(=O)NCc1cccnc1` belongs “inactive”.
To `C=CCNc1sc(C(=O)c2ccc(C)cc2)c(N)c1C#N` belongs “inactive”.
In the case of `Cc1ccc(C(=O)NCC(=O)OCC(=O)N2CCCc3ccccc32)cc1`, the call was inactive.
The entry for `CCC(OC(=O)C(NC(=O)c1ccccc1)c1ccccc1)C(=O)Nc1cc(C)on1` (centres undefined) is “inactive”; for `COc1ccc(-c2nnc(SCC(=O)NCc3ccco3)o2)cc1` it is “inactive”.
To `CCn1c(SCC(=O)N2CCCCC2)nc(O)cc1=O` belongs “inactive”.
The entry for `CC(=O)N1C(=O)C2(C(C#N)=C(N)Oc3c2c(C)nn3-c2ccccc2)c2ccccc21` (centres undefined) is “inactive”.
Regarding `Oc1ccc(N2CCN(Cc3ccc(OCCCN4CCCCC4)cc3)CC2)cc1`, the call was inactive.
The entry for `O=C(COC(=O)/C=C/c1ccco1)Nc1cccc([N+](=O)[O-])c1` is “inactive”; for `CCc1c(C)c2cc(Cl)c(O)c(CN(C)C)c2oc1=O` it is “inactive”; for `Cc1[nH]c2ccccc2c1/C=N/Nc1ccc(F)cc1F` it is “inactive”.
For the compound `COc1ccc(-c2[nH]ncc2/C=C(\C#N)C(=O)NC2CC2)cc1`, the compound was called inactive.
To `N#Cc1nc(Cc2cccc3ccccc23)oc1NCCCN1CCOCC1` belongs “inactive”.
The entry for `CCCSc1ncc(Cl)c(C(=O)Nc2ccc(S(=O)(=O)N3CC(C)OC(C)C3)cc2)n1` (centres undefined) is “inactive”.
The entry for `CCn1nc(C(=O)NCc2ccco2)c(Cl)c1Cl` is “inactive”; for `CCN(CC)Cc1c[nH]c2c(C(=O)OC)cccc12` it is “inactive”; for `Cc1ccccc1Cn1nc(C)c(NC(=O)c2noc3c2CCc2ccccc2-3)c1C` it is “inactive”.
As for `c1nc(N2CCC3(CC2)OCCO3)c2c3c(sc2n1)CCCC3`, the outcome was inactive.
The entry for `COCCSc1ccccc1C(=O)NCC1CCCO1` (centres undefined) is “inactive”.
The entry for `COc1ccccc1Nc1nc(NCc2ccco2)c2ccccc2n1` is “inactive”; for `CCCOc1ccc(C2NC(=S)NC(c3ccccc3)=C2C(=O)Nc2ccc(C)cc2)cc1OC` (centres undefined) it is “inactive”.
On to `N#Cc1nc(-c2cccs2)oc1NCCCN1CCOCC1`, for which the compound was called inactive.
Take `COc1ccc(C)cc1NC(=O)C(Sc1nnc(-c2ccncc2)n1-c1ccc(Cl)cc1)c1ccccc1` (centres undefined): the outcome was inactive.
The entry for `COc1ccc(OC)c(/C=N/NC(=O)Cc2nc3ccccc3[nH]2)c1` is “inactive”; for `Cc1ccc(/C=N/NC(=O)Cn2cnc3ccccc32)o1` it is “inactive”.
As to `C=CCn1c(SCCOc2ccc(OC)cc2)nnc1C(C)NC(=O)c1ccc(OC)cc1` (centres undefined), the call was inactive.
In the case of `O=C(CSCc1nc2ccccc2[nH]1)Nc1ccc2ccccc2c1`, the compound was called inactive.
`CC(Cl)C(=O)NNc1cccc(Cl)n1` (centres undefined): the outcome was inactive.
The entry for `O=S(=O)(c1ccc2c(c1)OCCO2)N1CCN(c2cccc(Cl)c2)CC1` is “inactive”.
With `O=C(CSc1ncn[nH]1)Nc1cccc2ccccc12`, the compound was classed as inactive.
With `COc1ccc(Oc2ccccc2/C=N/O)cc1`, the outcome was inactive.
To `CCCNC(=O)CN(C1CCCCC1)S(C)(=O)=O` belongs “inactive”.
With `Cc1nnc(SC(C)C(=O)Nc2ccc(S(=O)(=O)N3CCCCCC3)cc2)s1` (centres undefined), the call was inactive.
For `O=S(=O)(/N=C(/Nc1cccc2ccccc12)c1ccccc1)c1cccs1`, the call was inactive.
Consider `COc1ccc(-c2ccccc2)cc1NCc1ccccc1C`, for which the compound was classed as inactive.
